Activity calls are given as the source filed them. Unless noted, how the calls were made is not given here.
Columns and labels:
[1] = HepG2 liver cancer cell viability effects, profiling panel, resazurin fluorescence, 24 h, PK04 Diversity Set (AID 1172); settings: higher = more signal; further: test concentration not given here
[2] = basal S. cerevisiae growth modulation, no modifier, primary screen, OD600, strain BY4716, 24 h, basal condition (AID 1173); settings: OD600, 24 h, higher = more signal, called active from +8 up or from −8 down
[3] = MM1S myeloma cell viability, profiling panel, resazurin fluorescence, basal, 24 h, PK04 Diversity Set (AID 1174); settings: higher = more signal, called active from +8 up or from −8 down;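 further: MM1S multiple myeloma cell line; test concentration not given here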
[4] = target: Dihydroorotate dehydrogenase (quinone), mitochondrial (Plasmodium falciparum (isolate 3D7)) (UniProt Q08210); experiment: PfDHODH enzyme inhibitors, primary screen, biochemical, C-terminal His tag, absorbance 600 nm (AID 1175); settings: DCIP absorbance 600 nm, higher = more signal, called active from +8 up or from −8 down;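 further: recombinant parasite enzyme with a five histidine tag at its C terminus; test concentration not given here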
[5] = P. aeruginosa biofilm formation inhibitors, primary screen, strain PAO1, LB-PBS medium, absorbance 600 nm (AID 1176); further: test concentration not given here; settings: P. aeruginosa PAO1 growth/biofilm, A600, 12 h; higher = more signal
[6] = S. cerevisiae RM11-1a growth modifiers, primary screen, strain RM11-1a, OD600, basal, 24 h (AID 1177); settings: OD600, 24 h, higher = more signal, called active from +8 up or from −8 down;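 further: cultures grown under basal conditions with no added stressor; test concentration not given here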
[7] = E. coli acrAB mutant growth effects, primary screen, E. coli filamentation inducers, strain DRC39, OD650, 24 h (AID 1178); settings: higher = more signal, called active from +8 up or from −8 down;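 further: growth measured as culture turbidity by optical density at 650 nm; test concentration not given here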
[8] = E. coli acrAB mutant growth effects, primary screen, E. coli filamentation inducers, strain DRC39, OD650, 48 h (AID 1179);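 further: screen aims at cell division blockers that make cells filament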; settings: E. coli DRC39 delta-acrAB growth, higher = more signal, called active from +8 up or from −8 down
[9] = RPMI8226 myeloma cell viability, profiling panel, resazurin fluorescence, basal, 24 h, PK04 Diversity Set (AID 1180); settings: higher = more signal;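 further: RPMI8826 multiple myeloma cell line at 5000 cells per well; test concentration not given here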
[10] = target: E3 ubiquitin-protein ligase XIAP (Homo sapiens) (UniProt P98170); experiment: XIAP binders, primary screen, biophysical, small-molecule microarray, fluorescence 635 nm (AID 1181); settings: small-molecule microarray binding, higher = more signal;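 further: score merges 667 nm emission and signal to noise over triplicate slides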
E3 ubiquitin-protein ligase XIAP (Homo sapiens), sequence (P98170 whole entry, looked up): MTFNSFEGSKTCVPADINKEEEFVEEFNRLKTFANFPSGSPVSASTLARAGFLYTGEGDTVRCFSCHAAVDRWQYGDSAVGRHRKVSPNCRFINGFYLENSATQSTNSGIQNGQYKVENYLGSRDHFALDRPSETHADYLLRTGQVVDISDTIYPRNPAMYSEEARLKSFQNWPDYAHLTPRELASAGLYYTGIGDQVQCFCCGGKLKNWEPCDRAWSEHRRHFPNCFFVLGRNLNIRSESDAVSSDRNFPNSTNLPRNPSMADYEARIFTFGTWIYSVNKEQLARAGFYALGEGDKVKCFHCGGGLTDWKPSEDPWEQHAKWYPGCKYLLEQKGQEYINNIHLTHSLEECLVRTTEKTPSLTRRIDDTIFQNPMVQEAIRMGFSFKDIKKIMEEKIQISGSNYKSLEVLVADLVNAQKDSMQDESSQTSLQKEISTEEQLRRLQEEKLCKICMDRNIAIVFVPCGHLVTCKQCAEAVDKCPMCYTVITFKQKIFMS

Dihydroorotate dehydrogenase (quinone), mitochondrial (Plasmodium falciparum (isolate 3D7)), sequence (Q08210 whole entry, looked up): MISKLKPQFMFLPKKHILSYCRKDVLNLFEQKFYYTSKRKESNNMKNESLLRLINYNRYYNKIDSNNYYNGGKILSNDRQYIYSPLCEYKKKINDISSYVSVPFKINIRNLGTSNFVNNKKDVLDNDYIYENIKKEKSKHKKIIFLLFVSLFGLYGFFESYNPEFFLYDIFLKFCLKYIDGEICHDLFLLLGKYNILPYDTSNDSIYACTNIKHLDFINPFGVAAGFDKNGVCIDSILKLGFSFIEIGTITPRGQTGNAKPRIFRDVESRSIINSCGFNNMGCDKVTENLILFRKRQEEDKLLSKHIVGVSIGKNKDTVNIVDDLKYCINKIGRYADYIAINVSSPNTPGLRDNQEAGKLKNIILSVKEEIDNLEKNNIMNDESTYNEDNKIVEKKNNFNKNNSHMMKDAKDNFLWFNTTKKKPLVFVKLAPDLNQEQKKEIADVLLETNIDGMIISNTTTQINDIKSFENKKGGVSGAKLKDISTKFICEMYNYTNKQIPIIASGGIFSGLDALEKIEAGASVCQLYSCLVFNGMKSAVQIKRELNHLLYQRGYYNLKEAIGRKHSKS

Compound | z-score [1] | z-score [2] | z-score [3] | composite z-score [4] | z-score [5] | z-score [6] | z-score [7] | z-score [8] | z-score [9] | composite z-score [10]
COC(=O)[C@@]1(Cc2ccc(F)cc2)[C@H]2c3cc(C(=O)N4CCCC4)n(C)c3C[C@H]2CN1C(=O)c1ccccc1 | 0.0015 | -1.24 (inactive) | -0.698 (inactive) | -0.316 (inactive) | 0.523 (inactive) | 0.309 (inactive) | -0.359 (inactive) | -0.482 (inactive) | -0.069 | 0.49
CCOC(=O)C[C@H]1[C@H](OC(=O)c2ccc(-c3ccccc3)cc2)[C@@H](NC(=O)CC(C)C)c2cc(OCCCO)ccc2N1C(=O)c1ccccc1 | -0.6 | 1.28 (inactive) | -0.281 (inactive) | 0.88 (inactive) | 0.951 (inactive) | 0.964 (inactive) | -0.635 (inactive) | -0.776 (inactive) | -0.157 | -0.0559
CCC(CC)C(O)C1C=CC2C(=O)N(c3ccccc3)C(=O)C2N1Nc1ccc([N+](=O)[O-])cc1 (stereo not given) | -0.536 | 0.593 (inactive) | -0.89 (inactive) | 0.837 (inactive) | 0.862 (inactive) | 0.105 (inactive) | -0.667 (inactive) | -0.162 (inactive) | -0.587 | 0.0855
COC(=O)C1=CC(CCCO)=CC(c2ccc(CN3CCCC3)cc2)N(Cc2cc3c(cc2Br)OCO3)C=C1C(=O)OC (stereo not given) | 0.3 | 0.0793 (inactive) | -0.119 (inactive) | 0.214 (inactive) | 0.214 (inactive) | 0.73 (inactive) | 0.463 (inactive) | 0.67 (inactive) | -0.0377 | -0.0102
COc1ccc(C(O)C2C=CC3C(=O)N(c4ccccc4)C(=O)C3N2Nc2ccccc2F)cc1 (stereo not given) | -0.229 | -0.359 (inactive) | -0.0646 (inactive) | -0.0377 (inactive) | 0.987 (inactive) | -0.687 (inactive) | -0.548 (inactive) | -0.869 (inactive) | 0.435 | 0.483
CN(C)C(=O)[C@@]1(Cc2ccccc2)COC(c2ccc(OCCCO)cc2)=N1 | -0.272 | -3.27 (inactive) | -0.403 (inactive) | 0.263 (inactive) | -0.841 (inactive) | 0.536 (inactive) | 0.704 (inactive) | 1.19 (inactive) | 0.449 | 0.521
C=C(C(=O)CC[C@@H](OC(=O)c1ccccc1-c1ccccc1C(=O)O)c1ccccc1OCCO)C(C)C | 0.942 | -2.55 (inactive) | 0.132 (inactive) | -1.52 (inactive) | 0.743 (inactive) | -0.639 (inactive) | 0.475 (inactive) | 0.13 (inactive) | 0.131 | 0.209
CC(C)(C)OC(=O)CC[C@]1(C(=O)N2CCCCC2)COC(c2ccc(OCCCO)cc2)=N1 | 2.29 | -1.31 (inactive) | 0.619 (inactive) | -0.509 (inactive) | -1.17 (inactive) | -0.398 (inactive) | 0.134 (inactive) | 0.139 (inactive) | 1.41 | 0.162
C=C[C@@H](C)[C@H](O)c1ccc(OCCO)cc1 | 0.0075 | -0.731 (inactive) | 0.088 (inactive) | -0.445 (inactive) | 0.0852 (inactive) | 0.164 (inactive) | 1.02 (inactive) | 0.856 (inactive) | -0.127 | -0.184
COCC(=C=CC[C@H](O)c1cccc(OCCO)c1)C[C@H](O)COCc1ccccc1 | -0.136 | -1.76 (inactive) | -0.0529 (inactive) | -1.65 (inactive) | 0.838 (inactive) | -0.496 (inactive) | -0.0164 (inactive) | 0.0211 (inactive) | 0.0473 | 0.0736
COCCOC(=O)N1C(=O)[C@@]2(c3cc(C#CCCO)ccc31)[C@H](c1ccccc1OCCO)N1[C@H](c3ccccc3)[C@H](c3ccccc3)OC(=O)[C@H]1[C@@H]2C(=O)N1CCCCCCC1 | 0.543 | 0.971 (inactive) | -0.649 (inactive) | 0.495 (inactive) | 1.32 (inactive) | 2.11 (inactive) | -0.255 (inactive) | 0.343 (inactive) | 0.484 | 0.236
O=C1[C@@]23C=C(Br)[C@H](C[C@@H]2COC3)[C@@]12CO2 | -0.198 | -0.237 (inactive) | -0.402 (inactive) | 0.571 (inactive) | 0.224 (inactive) | 0.254 (inactive) | -0.417 (inactive) | -0.0396 (inactive) | -0.373 | -0.102
COC(=O)C(CC#Cc1ccc2c(c1)[C@]1(C(=O)N2)[C@H](c2ccc(O)cc2)N2[C@H](c3ccccc3)[C@H](c3ccccc3)OC(=O)[C@H]2[C@@H]1C(=O)N1CCCCCCC1)C(=O)OC | -0.123 | 0.303 (inactive) | -0.961 (inactive) | -7.28 (inactive) | 1.6 (inactive) | 0.27 (inactive) | 0.196 (inactive) | -0.0767 (inactive) | -3.94 | 0.557
O=C1[C@@H]2[C@@H](CC(COc3ccccc3)=C3[C@@H](CCc4ccccc4)OB(O)C[C@@H]32)C(=O)N1Cc1ccccc1 | -0.665 | -1.23 (inactive) | -0.0801 (inactive) | -0.77 (inactive) | 0.306 (inactive) | -0.0775 (inactive) | -0.304 (inactive) | -0.915 (inactive) | -0.0577 | -0.16
NC(=O)NCC#Cc1ccc2c(c1)[C@]1(C(=O)N2)[C@H](C(=O)N2CCN(c3ncccn3)CC2)[C@H]2C(=O)O[C@H](c3ccccc3)[C@H](c3ccccc3)N2[C@@H]1c1ccc(OCCO)cc1 | 0.906 | 2.6 (inactive) | 0.0294 (inactive) | -0.238 (inactive) | 1.91 (inactive) | 3.91 (inactive) | 0.436 (inactive) | -0.114 (inactive) | 0.0901 | -0.202
C=C(CCCC)C(=O)CC[C@H](OC(C)=O)c1ccc(OCCO)cc1 | 0.574 | -3.3 (inactive) | -0.464 (inactive) | -0.788 (inactive) | 0.0022 (inactive) | -2.33 (inactive) | -0.0158 (inactive) | 0.539 (inactive) | -0.939 | 0.648
O=C1OCCC/C=C\[C@H]2OC34C=CCN(c5ccc6ccccc6c5)C(=O)[C@H]3N(CCCO)C(=O)[C@@H]4C12 (stereo not given in full) | -0.408 | 0.556 (inactive) | -0.104 (inactive) | -0.818 (inactive) | -0.636 (inactive) | -1.1 (inactive) | -0.0367 (inactive) | -0.0547 (inactive) | 0.375 | -0.332
C=C[C@@H](OC)[C@H](OC(=O)Nc1ccc(SC)cc1)c1ccc(OCCO)cc1 | -0.8 | -0.88 (inactive) | -0.415 (inactive) | -0.915 (inactive) | 0.838 (inactive) | 0.884 (inactive) | -0.967 (inactive) | -1.5 (inactive) | -0.306 | -0.0918
NCCCCCNC(=O)[C@@H]1C[C@@H]2C(=O)N3CCC[C@H]3C(=O)N2[C@@H]1c1ccc(O)cc1 | -0.448 | 0.2 (inactive) | 0.422 (inactive) | 0.509 (inactive) | -0.102 (inactive) | 0.801 (inactive) | -0.281 (inactive) | -0.107 (inactive) | 0.272 | -0.0663
NC(=O)[C@H]1[C@@H]2C(=O)O[C@@H](c3ccccc3)[C@@H](c3ccccc3)N2[C@@H](c2ccc(O)cc2)[C@]12C(=O)Nc1ccc(C#CC3=CCCCC3)cc12 | -0.111 | 0.137 (inactive) | -2.5 (inactive) | -0.146 (inactive) | -0.144 (inactive) | 1.76 (inactive) | -0.466 (inactive) | -0.51 (inactive) | -4.76 | -0.0773
C=C(/C(=C/C[C@@H](OC(C)=O)c1ccc(OCCO)cc1)c1cc(C(=O)OC)ccc1OC)C(C)C | -0.459 | -0.0855 (inactive) | -0.53 (inactive) | -5.7 (inactive) | 0.437 (inactive) | 0.492 (inactive) | -0.0333 (inactive) | 0.0954 (inactive) | -0.161 | 0.0546
COCCOC(=O)N1C(=O)[C@@]2(c3cc(C#CCC(C(=O)OC)C(=O)OC)ccc31)[C@H](C(=O)NC[C@H](O)c1ccccc1)[C@H]1C(=O)O[C@H](c3ccccc3)[C@H](c3ccccc3)N1[C@@H]2c1ccc(OCCO)cc1 | -0.685 | 2.05 (inactive) | -0.0535 (inactive) | -0.429 (inactive) | 3.49 (inactive) | 3.11 (inactive) | 0.629 (inactive) | 0.453 (inactive) | -0.291 | 0.0806
